Assay outcomes (PubChem)
TCR act: Activators of T cell receptors: qHTS campaign | 330,000 tested, under 10 active | AID 504894, 2011 | primary human leukocytes, anti-CD3, IL-2 HTRF, 48 h | Potency, µM (doses to about 9.22 µM), inactives show at the highest dose activation of IL-2 secretion, actives largely listed as activators; active = well fitted activation curve with a large enough effect; inconclusive = small, poorly fitted or top-dose-only effect, or another doubt; inactive = no such curve, though single readings can be large or run the other way; also: % of control where 0% means no effect
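Human primary leukocytes + a-CD3 beads + cpd, 48 hr; IL-2 in supernatant by HTRF (ex 320nm / em 665nm). No co-stimulatory signal supplied.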
gsp antagonist: qHTS for Antagonists of gsp, the Etiologic Mutation Responsible for Fibrous Dysplasia/McCune-Albright Syndrome: qHTS; gsp-mutant cells, cAMP HTRF, 30 min; Potency, µM (highest dose often 76.9 µM), inactives show top-dose activity change, negative = inhibition, actives largely listed as inhibitors; 0.4% of 340,000 active; AID 624288, 2012; calls by dose curve; cell line not stated here;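 also: intracellular cAMP measured with PDE inhibitor Ro 20-1724 present during compound exposure; potency is read from the fitted curve at half-maximal effect; % is scaled to controls: 0 for no effect and ±100 for the full control effect; nearly all actives have a fitted effect of over 65% in size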
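Cells, 2000/well, grown 16–24 h in DMEM 10% FBS with 0.5 mg/ml G418, then compounds plus […] (300 uM addition stock), 30 min at 37C. cAMP read by HTRF (cAMP-d2 and anti-cAMP antibody-K in lysis buffer) after 30 min RT.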
gsp agonist: qHTS for Agonist of gsp, the Etiologic Mutation Responsible for Fibrous Dysplasia/McCune-Albright Syndrome: qHTS. gsp mutant cells, cAMP HTRF, 30 min. Potency, µM (series often up to 76.9 µM), for the others: at the top dose activation (cAMP increase), usual class: activators. 0.13% of 340,000 active; active = well fitted activation curve with a large enough effect; inconclusive = small, poorly fitted or top-dose-only effect, or another doubt; inactive = no such curve, though single readings can be large or run the other way; cell line not stated here;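 also: phosphodiesterase inhibitor Ro 20-1724 added with compounds to block cAMP breakdown; potency is read from the fitted curve at half-maximal effect; nearly all actives have a fitted effect of over 60% in size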
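Cells in DMEM/10% FBS with G418 were pretreated with compounds in DMSO plus […] (300 uM stock) for 30 min at 37C. cAMP was measured by HTRF (cAMP-d2 plus anti-cAMP antibody-K) after 30 min at room temperature.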
TSHR antag: Antagonists of the Thyroid Stimulating Hormone Receptor: HTS campaign. Thyrotropin receptor (Homo sapiens), P16473. TSHR-expressing cells, TSH-stimulated cAMP HTRF, 2 h; active compounds read low. activity change, negative = inhibition, % at 11.5 µM. 0.2% of 330,000 active;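 active = activity change below a set negative limit, meaning inhibition stronger than a set level, cut at about -70% in these data; inconclusive = activity change between two set negative limits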; also: % is scaled to controls: 0 for no effect and ±100 for the full control effect
Target sequence (P16473 whole entry, looked up): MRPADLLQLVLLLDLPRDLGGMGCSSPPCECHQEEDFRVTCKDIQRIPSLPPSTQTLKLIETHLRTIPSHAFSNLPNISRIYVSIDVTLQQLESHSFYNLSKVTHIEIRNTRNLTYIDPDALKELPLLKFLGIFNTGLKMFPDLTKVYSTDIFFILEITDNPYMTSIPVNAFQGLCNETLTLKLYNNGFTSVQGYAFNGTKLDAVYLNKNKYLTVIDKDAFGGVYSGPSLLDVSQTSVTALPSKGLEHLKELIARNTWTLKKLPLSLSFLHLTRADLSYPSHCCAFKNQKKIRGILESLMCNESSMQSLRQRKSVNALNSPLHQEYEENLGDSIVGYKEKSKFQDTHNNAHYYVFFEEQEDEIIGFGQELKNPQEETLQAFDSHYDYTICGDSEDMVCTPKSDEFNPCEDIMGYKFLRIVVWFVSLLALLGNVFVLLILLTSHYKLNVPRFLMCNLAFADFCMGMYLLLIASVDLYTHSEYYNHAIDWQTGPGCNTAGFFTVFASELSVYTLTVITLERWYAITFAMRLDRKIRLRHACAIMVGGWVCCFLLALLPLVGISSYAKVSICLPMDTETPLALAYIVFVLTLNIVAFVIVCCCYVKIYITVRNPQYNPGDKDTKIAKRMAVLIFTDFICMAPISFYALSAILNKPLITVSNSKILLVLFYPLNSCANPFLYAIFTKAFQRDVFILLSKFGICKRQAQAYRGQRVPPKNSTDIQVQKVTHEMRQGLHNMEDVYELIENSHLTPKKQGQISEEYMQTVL
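Read-out is FRET at 665 nm (cryptate excitation 337 nm) from a cryptate-tagged anti-cAMP antibody, competed by cell cAMP against cAMP-d2. Compounds are tested on freshly harvested TSHR cells challenged with 4nM TSH (EC80) for 2 hours at 37 deg C.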
Pin1 inh: qHTS Assay to Find Inhibitors of Pin1 | Peptidyl-prolyl cis-trans isomerase NIMA-interacting 1 (Homo sapiens), Q13526 | Pin1 FP peptide displacement, HiFluor488, 10 min | Potency, µM (top dose mostly 115 µM), for the others: at the top dose activity, negative = inhibition, hits mostly inhibitors | 0.009% of 390,000 active | AID 504891, 2011; active = well fitted inhibition curve with a large enough effect in the polarisation, with a control signal flat, not every such curve was filed as active; inconclusive = small, poorly fitted or top-dose-only effect, or effect the other way, or a change in a side signal; inactive = no such curve, though single readings can be large or run the other way; the % refers to the polarisation; also: potency is read from the fitted curve at half-maximal effect; % is scaled to controls: 0 for no effect and ±100 for the full control effect
* hit, by the source's call; u = inconclusive; x = no result given; [ ] = dose if it differs, or a comment. Compounds with a hit are over-represented: about 0.63% of the library has one in this group of screens.

SMILES	TCR act	gsp antagonist	gsp agonist	TSHR antag	Pin1 inh
COc1ccc(-n2c(=S)[nH]c3c(oc4ccccc43)c2=O)cc1	-19%[46.1 µM]	1%	11µM*	30	2%
COc1ccc(-n2c(C)cc(C(=O)COC(=O)c3ccc(O)cc3O)c2C)cc1	-8%	32µM*	4%	-74*	30%
CCCc1nnc(NC(=O)c2nc(S(=O)(=O)Cc3cccc(C)c3)ncc2Cl)s1	-7%	28µM*	9%	u	1%
CCOc1cc(/C=C(/C#N)c2ccc(F)cc2)ccc1OCc1ccc(C(=O)O)o1	4%	-19%	u	-4	u
CCN1CCCC1CNCc1ccccc1OCc1ccc(F)cc1 (centres undefined)	x	-4%	-6%	-5	-8%
CC1=C(SCCC#N)S/C(=C2\SC(C)=C(SCCC#N)S2)S1	7%	-9%	10%	-9	1%
O=C(CCN1C(=O)/C(=C/c2cccs2)SC1=S)Nc1ccc(O)cc1	2%	1%	11%	2	u
CC(C)Cn1c(N)c(C(=O)COC(=O)/C=C/c2ccccc2)c(=O)n(C)c1=O	2%	35µM*	4%[15.4 µM]	u	15%
S=c1[nH]nc(SCc2ccccc2)c2[nH]cnc12	23%	u	14µM*	x	-2%
CC[n+]1c(/C=C/Nc2ccccc2)sc2ccccc21	2%	45µM*	10%	11	13%
Cc1ccc2[nH]c3c(=S)nc[nH]c3c2c1	-10%[46.1 µM]	31%	11µM*	157	-1%
O=C(OCC(=O)N1CCCCC1)c1cccc(NS(=O)(=O)c2ccccc2)c1	0%	-2%	12%	2	4%
COc1cccc(/C=C/C(=O)OCC(=O)Nc2cccc(S(=O)(=O)NC3=NCCCCC3)c2)c1	2%	-2%	-69%	4	u
COc1cccc(-c2csc(N3CCN(C(=S)NCC(C)C)CC3)n2)c1	0%	u	u	-13	102%
CC1(C)Cc2c(sc3nc(-c4cccs4)n(N)c(=O)c23)CO1	x	32µM*	7%	-10	8%
COc1ccccc1OCCCc1c(C)n[nH]c1C	x	-1%	0%	5	2%
O=S(O)OC1CS(=O)(=O)CC1c1ccccc1 (centres undefined)	2%	8%	3%	13	-2%
COc1ccccc1N1C(=O)c2cccc3c(Cl)ccc(c23)C1=O	-12%	-17%	-6%[15.4 µM]	-98*	27%
COc1ccc(CCNC(=O)c2cc(-c3ccccc3)c(N3CCOCC3)s2)c(OC)c1OC	3%	32µM*	-18%	-9	-2%
N#CC(C#N)=C1C=CC=CN1/C(=C\c1ccco1)C(=O)c1ccc(Br)cc1	2%[46.1 µM]	4%	8%	-91*	18%
CCOc1cc(Br)c(CC(=O)NC2CCCCCC2)cc1OCC	7%	-25%	-28%	0	14%
CN(C)/C=C1/NC(=S)NC1=O	-12%	-49%	-6%[15.4 µM]	-3	-13%
CC(C)(C)c1ccc(-n2nc(C(N)=O)c(O)cc2=O)cc1	1%	-3%	-22%[15.4 µM]	-1	7%
c1ccc(-c2nnc(SCC3CCCO3)nc2-c2ccccc2)cc1 (centres undefined)	-1%	-18%	7%[15.4 µM]	-15	6%
CC(=O)c1ccc(S(=O)(=O)Nc2cccc(-n3cnnn3)c2)cc1	3%	-20%	u	2	-16%
SMILES	TCR act	gsp antagonist	gsp agonist	TSHR antag	Pin1 inh
Nc1nc2[nH]c(=S)[nH]c2c(=O)[nH]1	x	x	x	x	4%
CC(=O)N1c2ccc(S(=O)(=O)NCCC(=O)Nc3ccc(C)c(Cl)c3)cc2CC1C (centres undefined)	-18%	-7%	-7%	-2	0%
CCCCN1C(=O)c2ccc(C(=O)Nc3ccc(C)c(S(=O)(=O)N(C)C)c3)cc2C1=O	0%[46.1 µM]	28µM*	-11%	u	15%
N#Cc1c([N+](=O)[O-])cc([N+](=O)[O-])cc1S(=O)(=O)Cc1ccccc1	0%	u	16%	-81*	-3%
COC(=O)c1cc(-c2ccc(Br)cc2)n[nH]1	-17%	-21%	-22%	-2	-7%
Cc1noc(C)c1C(=O)N1CCCC(C(=O)c2ccc(Cl)cc2)C1 (centres undefined)	-9%	14%	-25%[15.4 µM]	2	-3%
NC(=O)CC(NC(=O)Cc1cccc2ccccc12)c1ccc(N2CCN(c3ccc(F)cc3)CC2)c([N+](=O)[O-])c1 (centres undefined)	7%	-4%	7%	-4	6%
COC(=O)c1ccc(/C=C2/SC(=S)N(CCC(=O)N3CCOCC3)C2=O)cc1	1%	50µM*	-26%	-8	-1%
O=[N+]([O-])c1ccc(N=Nc2ccc(O)cc2O)cc1	0%	u	-3%[15.4 µM]	-74*	-3%
Cc1cccc([C@@H]2[C@@H]3C(=O)N(Cc4ccccc4)C(=O)[C@@H]3[C@]3(C)C(=O)N(c4cccc(F)c4)C(=O)N23)c1	4%	28µM*	x	4	-1%
CCOC(=O)c1sc(N2C(=O)C(O)=C(C(=O)c3ccc(C)o3)C2c2ccc(OC)c(OC)c2)nc1C (centres undefined)	1%	9%	u	11	u
Cc1ccc(CN2CCc3[nH]c(=S)[nH]c(=O)c3C2)cc1	-10%	-1%	2%	-3	-9%
COC(=O)c1ccc(/C=C/C(=O)OCC(=O)Nc2sccc2C(N)=O)cc1	6%	28µM*	5%	u	34%
COC(=O)c1sc(N2C(=O)C(O)=C(C(=O)c3ccc(C)o3)C2c2ccc(OC)c(OC)c2)nc1C (centres undefined)	6%	10%	3.5µM*	44	30%
Cc1ccc([N+](=O)[O-])cc1N=Nc1c(-c2ccc([N+](=O)[O-])cc2)[nH]n(C(N)=S)c1=O	-4%	13µM*	-2%	-36	x
C[C@@H]1CN([C@@H](C)CO)C(=O)CCCn2nncc2CO[C@@H]1CN(C)C(=O)c1ccc(N2CCN(C)CC2)cc1	x	x	10µM*	x	x
CC1=NOC(=O)/C1=C\c1ccc(-c2ccccc2Br)o1	0%	8%	16µM*	9	10%
CCOC(=O)c1c(NC(=O)COc2cccc3c2CCN(C)C3=O)sc2c1CCC2	-2%[46.1 µM]	14µM*	-40%	-5	29%
CC(c1ccccc1)n1c(-c2ccc(Cl)cc2)n[nH]c1=S (centres undefined)	0%	2%	-17%	5	-3%
CCN(CC)S(=O)(=O)c1ccc2c(c1)N(CC(=O)NCCCN1CC(C)CC(C)C1)C(=O)CO2 (centres undefined)	3%	9%	-19%	2	-10%
Cc1ccc(/C=C2\SC(=S)N(CCC(=O)NNS(=O)(=O)c3ccccc3)C2=O)cc1	4%	50µM*	-14%[15.4 µM]	-3	40%
